About 7,900 targets were measured; listed, in parts, are those with a hit and a random draw of the rest. About 0.6% of all pairs of compound and target were hits. Values without a mark were called inactive.

Chain of UniProt Q5T6F0 (Q5T6F0 whole entry, looked up): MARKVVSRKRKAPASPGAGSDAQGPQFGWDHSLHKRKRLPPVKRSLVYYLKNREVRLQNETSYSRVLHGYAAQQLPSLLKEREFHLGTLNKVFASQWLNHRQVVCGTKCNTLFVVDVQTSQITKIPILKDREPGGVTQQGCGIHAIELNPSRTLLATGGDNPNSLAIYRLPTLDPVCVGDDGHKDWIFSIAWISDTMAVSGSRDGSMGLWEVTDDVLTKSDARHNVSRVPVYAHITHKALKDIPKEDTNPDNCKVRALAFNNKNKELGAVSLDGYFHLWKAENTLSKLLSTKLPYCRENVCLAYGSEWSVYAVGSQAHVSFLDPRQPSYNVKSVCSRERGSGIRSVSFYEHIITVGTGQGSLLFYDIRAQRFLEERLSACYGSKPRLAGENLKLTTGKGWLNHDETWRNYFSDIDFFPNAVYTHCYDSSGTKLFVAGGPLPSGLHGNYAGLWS
Chain of UniProt Q13409 (Q13409 whole entry, looked up): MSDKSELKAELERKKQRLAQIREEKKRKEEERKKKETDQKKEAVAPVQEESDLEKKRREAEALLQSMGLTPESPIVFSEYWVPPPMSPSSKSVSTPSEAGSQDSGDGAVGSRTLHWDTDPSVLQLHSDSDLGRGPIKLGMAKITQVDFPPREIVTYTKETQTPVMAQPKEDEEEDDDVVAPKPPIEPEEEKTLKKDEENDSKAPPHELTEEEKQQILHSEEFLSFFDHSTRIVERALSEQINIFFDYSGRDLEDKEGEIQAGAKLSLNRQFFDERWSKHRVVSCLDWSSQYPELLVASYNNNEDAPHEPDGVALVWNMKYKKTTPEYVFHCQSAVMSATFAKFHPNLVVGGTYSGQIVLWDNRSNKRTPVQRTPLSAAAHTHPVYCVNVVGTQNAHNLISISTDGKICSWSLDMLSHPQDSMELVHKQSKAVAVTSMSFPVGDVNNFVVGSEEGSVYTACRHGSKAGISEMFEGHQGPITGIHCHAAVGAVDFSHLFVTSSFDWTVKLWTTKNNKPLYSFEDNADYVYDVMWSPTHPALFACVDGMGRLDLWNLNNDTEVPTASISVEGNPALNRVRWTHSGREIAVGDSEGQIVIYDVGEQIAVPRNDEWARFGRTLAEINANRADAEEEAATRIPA
Chain of UniProt Q96GQ7 (Q96GQ7 whole entry, looked up): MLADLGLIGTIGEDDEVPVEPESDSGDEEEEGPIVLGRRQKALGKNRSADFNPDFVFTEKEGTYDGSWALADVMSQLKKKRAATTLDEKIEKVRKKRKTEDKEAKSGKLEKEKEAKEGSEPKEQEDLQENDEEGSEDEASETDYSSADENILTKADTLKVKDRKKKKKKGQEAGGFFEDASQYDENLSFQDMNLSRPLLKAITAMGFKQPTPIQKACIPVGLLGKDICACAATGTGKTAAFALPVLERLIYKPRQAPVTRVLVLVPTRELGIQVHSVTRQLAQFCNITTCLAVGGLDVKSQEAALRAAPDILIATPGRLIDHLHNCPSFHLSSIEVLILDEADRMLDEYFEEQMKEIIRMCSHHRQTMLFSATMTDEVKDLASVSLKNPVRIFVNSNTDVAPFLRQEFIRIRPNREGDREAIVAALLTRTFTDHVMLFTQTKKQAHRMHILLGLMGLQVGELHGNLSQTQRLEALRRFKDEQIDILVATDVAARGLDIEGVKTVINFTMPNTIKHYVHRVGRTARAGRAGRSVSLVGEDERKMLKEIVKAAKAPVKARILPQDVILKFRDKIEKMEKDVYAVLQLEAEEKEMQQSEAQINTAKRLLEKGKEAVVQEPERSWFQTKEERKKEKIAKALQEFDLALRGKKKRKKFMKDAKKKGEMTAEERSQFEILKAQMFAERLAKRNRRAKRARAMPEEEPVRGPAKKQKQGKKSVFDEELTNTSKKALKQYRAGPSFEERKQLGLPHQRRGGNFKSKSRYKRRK
Chain of UniProt Q15910 (Q15910 whole entry, looked up): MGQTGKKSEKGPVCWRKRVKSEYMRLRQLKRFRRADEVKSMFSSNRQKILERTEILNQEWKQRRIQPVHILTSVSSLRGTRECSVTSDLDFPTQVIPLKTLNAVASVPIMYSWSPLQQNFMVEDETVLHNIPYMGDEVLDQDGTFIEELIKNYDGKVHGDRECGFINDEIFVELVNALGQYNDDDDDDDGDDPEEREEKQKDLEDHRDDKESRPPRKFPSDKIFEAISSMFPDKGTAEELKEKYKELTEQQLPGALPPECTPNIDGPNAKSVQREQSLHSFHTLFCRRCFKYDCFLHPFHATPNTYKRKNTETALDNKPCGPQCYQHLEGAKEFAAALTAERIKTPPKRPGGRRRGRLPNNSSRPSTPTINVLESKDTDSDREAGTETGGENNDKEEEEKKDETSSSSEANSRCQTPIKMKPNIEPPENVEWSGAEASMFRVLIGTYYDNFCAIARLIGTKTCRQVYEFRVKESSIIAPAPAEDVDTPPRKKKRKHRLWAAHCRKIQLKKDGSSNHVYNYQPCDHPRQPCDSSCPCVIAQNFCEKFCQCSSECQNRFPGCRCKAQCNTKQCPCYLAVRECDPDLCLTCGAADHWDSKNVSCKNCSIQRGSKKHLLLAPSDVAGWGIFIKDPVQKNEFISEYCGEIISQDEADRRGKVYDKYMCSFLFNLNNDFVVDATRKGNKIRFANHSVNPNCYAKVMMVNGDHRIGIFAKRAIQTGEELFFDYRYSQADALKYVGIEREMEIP
Chain of UniProt O43432 (O43432 whole entry, looked up): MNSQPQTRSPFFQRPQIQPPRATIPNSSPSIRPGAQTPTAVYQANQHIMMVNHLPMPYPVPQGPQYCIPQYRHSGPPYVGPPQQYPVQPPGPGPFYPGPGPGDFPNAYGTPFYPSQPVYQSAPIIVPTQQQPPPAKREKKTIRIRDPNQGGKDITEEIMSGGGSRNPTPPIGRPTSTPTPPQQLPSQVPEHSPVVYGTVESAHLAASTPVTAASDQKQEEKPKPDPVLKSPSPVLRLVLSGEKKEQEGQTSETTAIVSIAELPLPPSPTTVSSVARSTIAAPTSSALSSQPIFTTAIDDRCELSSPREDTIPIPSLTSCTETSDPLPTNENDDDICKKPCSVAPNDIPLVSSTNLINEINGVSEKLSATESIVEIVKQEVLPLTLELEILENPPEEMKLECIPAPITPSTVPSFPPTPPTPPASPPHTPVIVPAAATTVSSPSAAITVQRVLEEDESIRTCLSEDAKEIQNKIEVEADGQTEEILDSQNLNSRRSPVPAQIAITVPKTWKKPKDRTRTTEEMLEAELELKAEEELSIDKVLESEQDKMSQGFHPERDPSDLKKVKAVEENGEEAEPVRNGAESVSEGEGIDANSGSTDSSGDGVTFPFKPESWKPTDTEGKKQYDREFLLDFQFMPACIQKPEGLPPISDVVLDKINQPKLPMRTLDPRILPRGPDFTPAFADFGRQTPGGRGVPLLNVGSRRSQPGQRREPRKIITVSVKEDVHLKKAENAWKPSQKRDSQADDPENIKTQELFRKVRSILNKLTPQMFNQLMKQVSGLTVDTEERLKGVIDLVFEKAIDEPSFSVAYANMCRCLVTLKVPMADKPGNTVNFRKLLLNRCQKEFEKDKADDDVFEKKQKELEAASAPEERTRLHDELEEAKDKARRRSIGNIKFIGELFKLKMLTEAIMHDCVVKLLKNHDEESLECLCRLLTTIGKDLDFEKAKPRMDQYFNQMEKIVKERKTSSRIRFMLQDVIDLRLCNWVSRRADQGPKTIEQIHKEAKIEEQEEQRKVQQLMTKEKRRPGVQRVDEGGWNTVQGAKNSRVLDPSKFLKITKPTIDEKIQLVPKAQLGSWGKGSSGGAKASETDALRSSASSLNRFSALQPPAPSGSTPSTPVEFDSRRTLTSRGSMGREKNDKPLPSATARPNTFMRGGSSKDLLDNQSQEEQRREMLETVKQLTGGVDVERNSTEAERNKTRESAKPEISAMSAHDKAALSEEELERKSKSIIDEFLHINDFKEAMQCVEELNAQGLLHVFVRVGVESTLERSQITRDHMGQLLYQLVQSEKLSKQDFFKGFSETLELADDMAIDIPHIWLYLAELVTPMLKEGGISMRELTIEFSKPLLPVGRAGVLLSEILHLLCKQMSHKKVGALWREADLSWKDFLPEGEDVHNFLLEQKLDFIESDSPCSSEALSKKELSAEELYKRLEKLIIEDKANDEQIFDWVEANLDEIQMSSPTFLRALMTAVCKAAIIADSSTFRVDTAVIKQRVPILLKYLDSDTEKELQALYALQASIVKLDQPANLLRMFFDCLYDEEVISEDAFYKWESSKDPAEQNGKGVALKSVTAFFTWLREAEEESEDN
Chain of UniProt Q9NQZ7 (Q9NQZ7 whole entry, looked up): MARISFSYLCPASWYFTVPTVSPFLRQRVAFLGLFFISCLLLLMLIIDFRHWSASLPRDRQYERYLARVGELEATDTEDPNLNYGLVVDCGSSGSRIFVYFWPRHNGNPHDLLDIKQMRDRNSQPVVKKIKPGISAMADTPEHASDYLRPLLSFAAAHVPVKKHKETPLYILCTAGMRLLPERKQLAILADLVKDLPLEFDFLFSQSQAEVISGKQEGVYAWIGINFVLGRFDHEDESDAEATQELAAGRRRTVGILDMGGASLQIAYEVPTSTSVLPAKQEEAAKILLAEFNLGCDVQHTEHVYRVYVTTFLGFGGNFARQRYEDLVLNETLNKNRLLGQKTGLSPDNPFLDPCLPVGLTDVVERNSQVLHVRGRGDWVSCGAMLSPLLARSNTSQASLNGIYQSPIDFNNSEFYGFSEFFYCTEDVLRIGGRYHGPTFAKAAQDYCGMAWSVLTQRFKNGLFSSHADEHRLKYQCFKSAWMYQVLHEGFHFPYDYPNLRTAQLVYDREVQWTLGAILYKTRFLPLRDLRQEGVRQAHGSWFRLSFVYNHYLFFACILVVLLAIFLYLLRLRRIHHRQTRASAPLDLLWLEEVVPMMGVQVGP
Chain of UniProt P29692 (P29692 whole entry, looked up): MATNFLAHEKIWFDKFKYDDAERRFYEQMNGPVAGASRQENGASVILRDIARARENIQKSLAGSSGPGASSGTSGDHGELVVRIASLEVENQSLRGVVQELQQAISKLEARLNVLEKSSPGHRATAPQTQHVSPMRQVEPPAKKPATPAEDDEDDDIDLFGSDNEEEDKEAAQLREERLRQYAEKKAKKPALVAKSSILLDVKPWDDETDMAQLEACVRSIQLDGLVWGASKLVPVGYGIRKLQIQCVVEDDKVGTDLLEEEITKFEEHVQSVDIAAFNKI

Compound in the assay: FC(F)(F)c1ccc(/C=C/c2nc(COc3ccc(CCCCn4ccnn4)cc3)co2)cc1 [mubritinib]
Description: log2 fold change, soluble protein after heating vs DMSO (PISA); higher = thermal stabilisation; K562 cells, 10 uM, 30 min; active = over 0.2 and 3.5 SD of the protein, either way, in both replicates (recomputed). Summed up:
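Quantification of soluble protein used TMTpro 16plex LC-MS/MS, with channel sums equalised. Samples were the supernatant after 21,000xg for 90 min of pooled aliquots from K562 cells (2×10^6 cells/mL) treated with 10 μM compound for 30 min, heated for 3 min over 48°C-58°C, and extracted in PBS with 0.5% NP-40 at 4°C. Values, from duplicates, describe thermal stability against control samples on a log2 fold-change scale.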
In the case of EEF1D isoform 3 (UniProt P29692), the log2 fold change was -0.014.
As for DNAJC24 (UniProt Q6P3W2), the log2 fold change was 0.06.
For the target ENTPD7 (UniProt Q9NQZ7), the log2 fold change is 0.097.
For EZH2 isoform 2 (UniProt Q15910), the log2 fold change is -0.097.
With EIF4G3 isoform 3 (UniProt O43432), the log2 fold change is -0.005.
As for DDX11 (UniProt Q96FC9), the log2 fold change was -0.015.
Turning to EEF2K (UniProt O00418), the log2 fold change was -0.371.
Regarding DYNC1I2 isoform 2 (UniProt Q13409), the log2 fold change was 0.067.
To DCAF4 (UniProt Q8WV16) belongs 0.094; to EIF3J isoform 2 (UniProt O75822), 0.1; to DCAF12 (UniProt Q5T6F0), 0.087.
For the target EID1 (UniProt Q9Y6B2), the log2 fold change is 0.208.
The same measure for DDX27 (UniProt Q96GQ7): -0.146.
To ELMO1 (UniProt Q92556) belongs -0.087; to DSN1 (UniProt Q9H410), -0.03.
To EPHB4 (UniProt P54760) belongs 0.176.
For the target DOP1A (UniProt Q5JWR5), the log2 fold change is 0.127.
The same measure for EHBP1 (UniProt Q8NDI1): -0.586 (active); for DDX46, A0A0C4DG89: 0.242.
Regarding DOLPP1 (UniProt Q86YN1), the log2 fold change was 0.021.
To DHRS13 (UniProt Q6UX07) belongs 0.049.

(Values after the supplement of paper PMC10849652.)
